We go through 40 molecules from PubChem BioAssay (Tox21).

Results filed as inconclusive are left out. Values without a mark were called inactive. Calls of active or inactive are those of the source. The call rests on the fitted dose curve.
On the % scale 0 is the no-effect control and ±100 the full control effect.

The test in a line: qHTS assay for small molecule agonists of the p53 signaling pathway (AID 651631). Further: nearly all actives have a fitted effect of over 15% in size. To be noted: HCT-116 p53RE-bla reporter, beta-lactamase FRET ratio, 16 h; series mostly up to 73.3 µM. An excerpt: U.S. Tox21 Program National Center for Advancing Translational Sciences [NCATS] NIH Chemical Genomics Center [NCGC] U.S. Environmental Protection Agency [EPA] National Institutes of Environmental Health Sciences [NIEHS] National Toxicology Program [NTP] U.S. Food and Drug Administration [FDA] Tox21 Assay Overview: p53, a tumor suppressor protein, is activated following cellular insult, including DNA damage and other cellular stresses. The activation of p53 regulates cell fate by inducing DNA repair, cell cycle arrest, apoptosis, or cellular senescence. The activation of p53, therefore, is a good indicator of DNA damage and other cellular stresses. The CellSensor p53RE-bla HCT-116 cell line (Invitrogen) contains a stably integrated beta-lactamase reporter gene under control of the p53 response elements. The activation of the reporter gene under culture conditions can be detected by fluorescence intensity. This cell line was used to screen the Tox21 compound library in a 1536-well plate format and to identify agonists that activate the p53 signaling pathway.
Tox21 Assay Protocol Summary: The p53RE-bla cells were dispensed at 4,000 cells/5 ul/well in 1536-well black wall/clear bottom plates using a Multidrop dispenser. After the assay plates were incubated at a 37 C/5% CO2 incubator for 5 hours, 23 nL of compounds dissolved in DMSO, positive controls or DMSO only was transferred to the assay plate by a pin tool. The plates were incubated at 37 C for 16 hours. After 1 uL of LiveBLAzerTM B/G FRET substrate was added using a Flying Reagent Dispenser, the plates were incubated at room temperature for 2 hours, and fluorescence intensity was measured by an Envision plate reader.
In general terms: Quantitative high-throughput screening tests each substance at several concentrations.
In the case of `CC(C)CC(C)CC(C)CC(C)COC(=O)c1ccccc1C(=O)OCC(C)CC(C)CC(C)CC(C)C` (stereo not given), the outcome was inactive.

For `O=C(O)Cc1ccc(Cl)cc1Cl`, the result was inactive. Take `COc1ccc(S(=O)(=O)N2c3ccc(Cl)cc3[C@@](O)(c3ccccc3Cl)[C@H]2C(=O)N2CCC[C@@H]2C(N)=O)cc1OC`: the outcome was inactive. Still for that read-out and setting: as for `CCCCNC1CC(C)(C)NC(C)(C)C1`, the entry is “inactive”. The same measure, in the same setting: as for `O=C(CS(=O)Cc1ccco1)NC/C=C\COc1cc(CN2CCCCC2)ccn1` (stereo not given), the entry is “inactive”. Regarding `CC(=O)c1sc(C)nc1C`, the outcome was inactive.

Regarding `CCOC(=O)c1ccc(OC(=O)CCCCCN=C(N)N)cc1`, the outcome was inactive. On the same count and under the same terms, as for `COC(=O)c1ccccc1C(=O)c1ccc(OCCN2CCCCC2)cc1`, the entry is “inactive”; as for `CC(C)=CCOC(=O)c1ccccc1`, “inactive”. In the case of `O=C(c1ccc(O)cc1)c1ccc(O)c(O)c1O`, the outcome was inactive. The same measure, in the same setting: as for `COc1ccc(Br)c(C)c1`, the entry is “inactive”; as for `CC(S)C(=O)NCC(=O)O` (stereo not given), “inactive”.

For the molecule `CCCCCCOC(=O)CC`, the result was inactive. The same measure, in the same setting: as for `CC(=O)CCCCn1c(=O)c2c(ncn2C)n(C)c1=O`, the entry is “inactive”.

Turning to `CCOC(=O)[C@H](CCc1ccccc1)N[C@@H](C)C(=O)N1C(=O)N(C)C[C@H]1C(=O)O`, the outcome was inactive.

With `O=C1c2ccccc2C(=O)N1CCl`, the outcome was inactive. Turning to `CCCC(=O)C(C)=O`, the result was inactive. `CC(C)=O`: the outcome was inactive. As to `Cc1c(I)c(=O)n(-c2ccccc2)n1C`, the result was inactive.

In the case of `c1ccc2c(c1)ccc1c3ccccc3ccc21`, the outcome was inactive. On the same count and under the same terms, as for `On1nnc2ccccc21`, the entry is “inactive”. Consider `CCOC(=O)/C=C/c1ccccc1`, for which the outcome was inactive. Turning to `Brc1ccc(-c2ccccc2)cc1`, the outcome was inactive. As to `C[C@@H]1O[C@@H](O[C@@H]2[C@@H](O)[C@H](OCCc3ccc(O)c(O)c3)O[C@H](CO[C@@H]3O[C@H](CO)[C@@H](O)[C@H](O)[C@H]3O)[C@H]2OC(=O)/C=C/c2ccc(O)c(O)c2)[C@H](O)[C@H](O)[C@H]1O`, the result was inactive. On the same count and under the same terms, as for `Nc1ccc(S(=O)(=O)Nc2ccc(Cl)nn2)cc1`, the entry is “inactive”; as for `C=CCCCCCCCCCCCC`, “inactive”.

Regarding `Cc1ccccc1OCC(O)CO` (stereo not given), the result was inactive.

Turning to `CCCCOCCOC(=O)COc1nc(Cl)c(Cl)cc1Cl`, the outcome was inactive. As to `CC1(C)S[C@@H]2[C@H](N=CN3CCCCCC3)C(=O)N2[C@H]1C(=O)O`, the result was inactive. As for `CC(C)CC(=O)O`, the result was inactive. `O=C(/N=N/C(=O)OCc1ccccc1)OCc1ccccc1`: the result was inactive. Take `O=S(O)(O)=S`: the activation is -6.63% [at 8.3 µM]. For `CC1(CO)CN(c2ccccc2)NC1=O` (stereo not given), the result was inactive. Still for that read-out and setting: as for `CC(=O)NCCCCCC(=O)O`, the entry is “inactive”; as for `Cc1cccc(C)c1OCC(C)N` (stereo not given), “inactive”; as for `O=C(CCNNC(=O)c1ccncc1)NCc1ccccc1`, “inactive”. Still for that read-out and setting: as for `CCCCCCCCCC(C)=O`, the entry is “inactive”; as for `CN=C(NC#N)Nc1ccc(C2=NNC(=O)CC2C)cc1` (stereo not given), “inactive”. As to `CNC(=O)[C@H]1O[C@@H](n2cnc3c(NCc4cc(Cl)ccc4OCc4cc(C)no4)ncnc32)[C@H](O)[C@@H]1N`, the outcome was inactive.

As to `Cc1ccc2c(c1)OCC(=O)CO2`, the result was inactive.
